Compound activity as filed in PubChem BioAssay.
Rows were chosen to be rich in hits. Some 12% of all compounds tested hit in one or more screens of this group.
OTUD3 block: blocks human OTUD3 ubiquitin-rhodamine cleavage. Q5T2D3. purified OTUD3, Ub-rhodamine fluorescence, 2 h. inhibition, % at 25 µM. 47,000 compounds, 0.7% hits
Target sequence (Q5T2D3 whole entry, looked up): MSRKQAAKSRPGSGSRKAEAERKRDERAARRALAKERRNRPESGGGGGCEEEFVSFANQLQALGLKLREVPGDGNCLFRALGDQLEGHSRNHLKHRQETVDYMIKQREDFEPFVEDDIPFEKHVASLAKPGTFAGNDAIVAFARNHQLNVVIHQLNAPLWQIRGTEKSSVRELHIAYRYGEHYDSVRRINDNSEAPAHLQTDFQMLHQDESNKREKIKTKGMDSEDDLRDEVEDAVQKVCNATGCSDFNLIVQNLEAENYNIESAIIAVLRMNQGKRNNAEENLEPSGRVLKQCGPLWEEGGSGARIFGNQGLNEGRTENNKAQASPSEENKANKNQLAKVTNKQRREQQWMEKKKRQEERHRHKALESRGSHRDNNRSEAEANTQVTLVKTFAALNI
USP30 block: blocks human USP30 ubiquitin-rhodamine cleavage | Q70CQ3 | purified USP30, Ub-rhodamine cleavage fluorescence | inhibition, % at 25 µM | 47,000 compounds, 5.3% hits
USP28 inh: blocks human USP28 ubiquitin-rhodamine cleavage; Q96RU2; 47,000 compounds, 3% hits; inhibition, % at 25 µM; purified USP28, Ub-rhodamine cleavage fluorescence, 30 min; AID 1645857
USP17 block: inhibitors of human USP17 deubiquitinase | A8MUK1 | purified USP17, Ub-rhodamine cleavage fluorescence, 3 h | inhibition, % at 50 µM | 47,000 compounds, 6.5% hits | AID 1645855
A number is an active result; - = inactive; . = no result given. No stated cut-off is given here; in the data, active means inhibition above about 30%; inactive means the rest.

SMILES	OTUD3 block	USP30 block	USP28 inh	USP17 block
COc1ccccc1NC(=O)/C(=C/c1ccco1)n1nnnc1-c1ccccc1	-	-	-	-
COc1cc(OC)cc(C(=O)Nc2ccc3c(c2)Sc2ncccc2C(=O)N3C)c1	-	-	-	-
COc1ccc(CC(=O)Nc2nc3c(s2)CCC3)cc1	-	-	-	-
Cc1nnc(NCc2cccnc2)c2c1nnn2Cc1ccc(F)cc1	-	-	34	-
CCCC(=O)N1CCN(c2cc(Nc3ccc(C)cc3)nc(C)n2)CC1	-	-	-	-
CCn1c(SCC(=O)NCCc2ccccc2)nnc1-c1ccc2c(c1)OCCO2	-	-	-	-
Cc1nn(-c2ccc(-c3ccccc3)nn2)c(C)c1S(=O)(=O)NC(C)C	-	-	-	37
Cc1cc(C)c2c(N)c(C(=O)Nc3ccccc3Br)sc2n1	-	.	.	77
Cc1nn(-c2ccccc2)c2c1c(C)c(CCC(=O)NCc1ccc(F)cc1)c(=O)n2C	-	-	-	37
COc1cccc(N2CCN(C(=O)CCNS(=O)(=O)c3ccc4c(c3)CCC(=O)N4)CC2)c1	-	-	-	58
CNc1cc(C2CN(C(=O)c3cscn3)CCO2)nc(C)n1 (centres undefined)	-	-	-	-
COc1ccccc1-c1coc2cc(OC(=O)c3ccc(C(C)(C)C)cc3)ccc2c1=O	-	-	-	-
CCOc1ccccc1NC(=O)CNc1cc(C(F)(F)F)ccc1N1CCOCC1	-	33.0	-	-
COc1cc(OC)cc(N2C(=O)N(CC(=O)c3ccc(Br)cc3)c3ccccc3S2(=O)=O)c1	-	-	-	30.3
Cc1ccc(NC(=O)c2sc3ncn(CC(=O)N4CCN(c5ccccn5)CC4)c(=O)c3c2C)c(Br)c1	-	-	-	59
O=C(Cc1ccccc1)Nc1nc(-c2ccccc2)ns1	-	37	-	-
CCc1csc2nc(C)c(NC(=O)Cc3ccc(C)cc3)c(=O)n12	-	-	-	-
COc1ccc(C(=O)CN2C(=O)N(c3cccc(C)c3)S(=O)(=O)c3ccccc32)cc1	-	-	-	-
O=C(NCCCN1CCCC1)c1ccc(CS(=O)(=O)c2ccc(Br)cc2)o1	-	-	-	39.7
Cc1ccc(CN2CCc3nc4cc(C5CC5)[nH]n4c(=O)c3C2)s1	-	32	-	-
CCc1nc(SCc2cccc(F)c2)c2oc3ccccc3c2n1	-	47	-	53
COc1ccc(-c2nc3ncccc3o2)cc1NC(=O)COc1ccccc1Cl	-	-	-	-
Cc1ccc(-n2nnc(-c3nnc(-c4ccccc4)o3)c2C)cc1C	-	-	-	-
Cc1ccc(S(=O)(=O)c2cnc3ccccc3c2N2CCCCCC2)cc1	-	-	-	-
Cn1c(SCC(=O)Nc2ccc3c(c2)OCCO3)nnc1-c1ccncc1	-	-	38.5	-
SMILES	OTUD3 block	USP30 block	USP28 inh	USP17 block
O=c1c2nnn(-c3cccc(Cl)c3)c2ncn1Cc1nc(-c2ccccn2)no1	-	-	-	-
c1ccc(CNc2nn3c(-c4ccncc4)cnc3s2)cc1	-	-	-	51.3
COc1cc(C2CCN(C(=O)Nc3ccccn3)CC2)on1	-	-	-	-
COc1ccc(Nc2nc(NCc3ccccc3)nc3c2cnn3C)cc1	-	-	-	32
COc1ccc2c(c1)[nH]c1c(=O)n(Cc3cccnc3)cnc12	-	-	-	-
CC(C)CN1CCN(S(=O)(=O)c2cc3n(c2)CCCN(C)C3=O)CC1	-	-	-	-
O=C(CSc1ncnc2c1oc1ccccc12)Nc1ccccc1F	-	.	.	43
COc1cccc(NC(=O)Cn2cnc3c(cnn3C(C)(C)C)c2=O)c1	-	-	30	-
c1ccc(CNc2nn3c(-c4cccnc4)cnc3s2)cc1	-	40.3	-	31.7
CCN(CC)S(=O)(=O)c1ccc2c(c1)NC(=O)C(C)C(=O)N2 (centres undefined)	-	-	-	-
O=C(C1CCN(c2cnc(N3CCCC3)nc2)CC1)N1CCCC1	-	-	-	-
O=C(NCCc1c[nH]c2ccccc12)c1cc2occc2c(Nc2ccc(F)cc2)n1	-	-	-	-
CC1CC(=O)c2c(O)cccc2O1 (centres undefined)	-	-	-	-
Cn1c(=O)cc(C(=O)Nc2ccc(OC(F)(F)F)cc2)[nH]c1=O	-	-	-	-
CCN1CCN(c2nc3c(s2)CN(C(=O)c2ccccc2)CC3)CC1	-	-	-	-
